# Compound activity from PubChem BioAssay.
# HCMV antiviral – qHTS Assay for inhibitors of the human cytomegalovirus (HCMV); HFF cells, HCMV-luciferase reporter, 72 h; hits give low values; activity change, negative = inhibition, % at 57.5 µM; 410,000 compounds, 4.5% hits; AID 1259415, 2018; in the data active = activity change below about -60%; inconclusive = no clear call, values can overlap the other calls; inactive = above about -39%
#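 HFF cells seeded 16 h at 37C, treated with compounds, infected with luciferase-reporter HCMV at MOI 1 PFU/cell; luciferase read at 72 h post infection, normalized to buffer-only and Salinomycin controls.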
# FMDV antiviral – High Throughput Screening for Foot and Mouth Disease Virus Antivirals. Potency, µM (top dose mostly 57.9 µM), inactives show top-dose activity change, negative = inhibition, actives largely listed as inhibitors. 410,000 compounds, 1.2% hits. FMDV antiviral cell-based qHTS. AID 1159524, 2015; calls by dose curve; tested in HEK293T cells; also: read-out not given here; potency is read from the fitted curve at half-maximal effect; nearly all actives have a fitted effect of over 45% in size
# MARV entry inh – qHTS for inhibitors of binding or entry into cells for Marburg Virus. Marburg virus pseudotyped entry inhibition, cell reporter. Potency, µM (titrated, usually from 37.8 µM), for the others: at the highest dose activity change, negative = inhibition, usual class: inhibitors. 300,000 compounds, 1.8% hits; calls by dose curve; tested in HEK293 cells; also: potency is read from the fitted curve at half-maximal effect
# Lassa entry inh – qHTS for Inhibitors of binding or entry into cells for Lassa Virus. Potency, µM (doses to about 37.9 µM), for the others: at the highest dose activity change, negative = inhibition, usual class: inhibitors. 300,000 compounds, 1.2% hits. Lassa virus pseudotype entry inhibition, cell reporter; calls by dose curve; tested in HEK293 cells; also: potency is read from the fitted curve at half-maximal effect; nearly all actives have a fitted effect of over 50% in size
# * hit, by the source's call; ? = inconclusive; nt = not tested or not shown; [ ] = another dose, or the depositor's remark. Only some compounds are listed: those with a hit (about 6.2% of all), similar ones and a draw of the others. % is scaled to controls: 0 for no effect and ±100 for the full control effect.
SMILES,HCMV antiviral,FMDV antiviral,MARV entry inh,Lassa entry inh
COc1ccc(C2CC(=O)c3cnc(NC(=O)c4cc(OC)cc(OC)c4)nc3C2)cc1 (configuration not stated),-6.7,0.0%,-4.1%,-13.3%
CCCCCCc1nc2ccccc2c(=O)n1NC(=O)c1c(O)c2c(n(CC(C)C)c1=O)CCCC2,-92.8*,-3.9%,-3.2%[46.1 µM],?
Cc1ccccc1C(=O)Nc1ccc2oc(-c3ccc(Cl)c(Cl)c3)nc2c1,10.2,-8.0%,nt,-6.9%[46.1 µM]
Cc1cc(C)n2c(=O)c3ccc(Cl)cc3nc2c1C#N,31.2,31.3%,24.2%[46.1 µM],11.6%
COc1cccc(NC(=S)/C(=C(\[O-])c2cc(C)n(-c3ccccc3F)c2C)[n+]2ccc(N(C)C)cc2)c1,-94.7*,0.0%,nt,nt
CCOc1ccc(-n2c(C)c(C(C)=O)c3cc(OC(C)=O)ccc32)cc1,-77.8*,?,nt,nt
Oc1ccc(N=Nc2ccc3c(c2)OCCO3)c2ncccc12,-103.0*,3.98µM*,nt,nt
CCOC(=O)C(=O)C1=C(N2CCOCC2)/C(=C\c2cccc([N+](=O)[O-])c2)CC1,-71.9*,-14.8%,21.0%,16.1%
N#Cc1c(Cl)nsc1NC(=O)c1ccccc1,-99.9*,-2.4%,nt,nt
O=C1CC(Sc2ncccn2)C(=O)N1c1ccccc1 (configuration not stated),50.7,-13.0%,-11.9%,14.7%
CCOC(=O)c1ccccc1NC(=O)Cn1c(=O)n(-c2cccc(C)c2)c(=O)c2c1c1cc(C)ccc1n2C,33.3,-14.2%,10.0%[46.1 µM],?
CCc1ccccc1N1CC(c2nc3ccccc3n2CCCOc2ccc(Cl)cc2)CC1=O (configuration not stated),14.4,27.3%,?,?
COc1cccc(Oc2nc3c(c(=O)n(Cc4ccccc4F)c(=O)n3C)n2C)c1,10.5,-9.6%,14.1%[46.1 µM],25.5%[46.1 µM]
O=C(CN(C(=O)c1nsc(Cl)c1Cl)c1ccc(F)cc1)NC1CCCC1,16.8,14.7%,?,5.2%
CCc1cc[n+](C2=C([O-])c3ccccc3C(=O)/C2=N\S(=O)(=O)c2cccs2)cc1,?,?,7.08µM*,18.4µM*
COc1ccc(N(C)C(=O)c2nc(-c3cccc(F)c3)n3c2CCCCC3)c(OC)c1,-29.6,-8.1%,nt,-3.0%[46.1 µM]
N#Cc1cccc(NC(=O)CSc2nc3c(cc2C#N)N2CCC3CC2)c1,-82.7*,40.0%,?,?
CCN(CC(=O)NCc1ccc(Cl)cc1)C(=O)CCOc1ccccc1C,-18.2,-19.5%,-9.3%,-24.6%
Cc1ccccc1Nc1nn2c(=O)c3ccc(C(=O)NCc4cccs4)cc3nc2s1,-18.9,-3.0%,nt,?
CCCCCCCCNS(=O)(=O)CCNCCc1ccccc1,-16.9,-13.2%,nt,nt
Cc1cc(C)c2oc(C(=O)Nc3nnc(C(C)C)s3)cc(=O)c2c1,-66.4*,0.5%,8.1%,0.5%
CCOc1ccc(N(C)S(=O)(=O)c2cc(-c3cc(C)no3)ccc2C)cc1,0.0,20µM*,nt,nt
CCOc1ccc(NC(=O)C(=O)NCCc2ccccc2)cc1,4.3,-1.3%,nt,-8.2%[46.1 µM]
O=C(COc1ccccc1)NC1CC(=O)N(c2ccc3c(c2)OCCO3)C1 (configuration not stated),9.2,10.9%,nt,12.3%[46.1 µM]
C[n+]1c2n(c3ccccc31)N=C(c1cc(C(C)(C)C)c(O)c(C(C)(C)C)c1)CS2,-100.7*,14.1µM*,11.2µM*,?
SMILES,HCMV antiviral,FMDV antiviral,MARV entry inh,Lassa entry inh
CN1C(=O)C(C(Nc2ccccc2)c2ccc(Br)cc2)c2ccccc21 (configuration not stated),48.8,nt,nt,nt
O=C(Cc1ccccc1[N+](=O)[O-])Nc1ccccc1C(=O)N1CCOCC1,23.9,9.9%,18.5%[46.1 µM],10µM*
CCCCCCc1cc2cc(-c3nnc(-c4cc(OC)c(OC)c(OC)c4)o3)c(=O)oc2cc1O,nt,13.8%,-2.0%,2.5%
C[C@H]1O[C@@H](n2cc(F)c(=O)[nH]c2=O)[C@H](O)[C@H]1O,nt,nt,3.6%,-29.4%
CC1Cc2cc(S(=O)(=O)NCCc3ccccc3)ccc2N1C(=O)C1CCC1 (configuration not stated),-19.3,30.0%,nt,-21.0%[46.1 µM]
COc1ccccc1N(CC(=O)Nc1cc(C)on1)S(=O)(=O)c1cccc(C(F)(F)F)c1,-64.0*,-3.1%,nt,nt
CCOc1cc(NC(=S)NCCCN2CCOCC2)c(OCC)cc1NC(=O)CC(C)C,-93.0*,3.0%,-25.8%,18.4%
O=C1c2c(-c3ccc(Br)cc3)noc2CCN1Cc1cn(Cc2ccccc2)nn1,-35.1,-20.8%,nt,nt
CC(=O)OCC(COC(C)=O)(CN1C(=O)c2ccccc2C1=O)CN1C(=O)c2ccccc2C1=O,0.5,nt,nt,nt
CCOCCOC(=O)c1[nH]c2c(c1C)C(=O)CC(c1ccccc1)C2 (configuration not stated),-71.0*,-19.9%,?,?
COC(=O)CC1=C(C(=O)OC)C(c2cccc(OCC(N)=O)c2)C(C#N)=C(N)O1 (configuration not stated),-101.2*,-10.3%,-29.8%,1.5%
CC(=O)c1c(C)[nH]c(C(=O)OCC(=O)Nc2cc(Cl)ccc2[N+](=O)[O-])c1C,100.3,28.2µM*,-2.3%,nt
CCNCc1nc2cc(Cl)ccc2c(=O)[nH]1,-69.1*,-8.5%,-6.9%,-0.3%
CCOC(=O)/C=c1\s/c(=C\c2ccc3cc(OC)ccc3c2)c(=O)n1CC(=O)NCc1ccc2c(c1)OCO2,-100.0*,19.9%,-21.8%[46.1 µM],3.1%
CC(C)(C)c1cc(CSC(=S)NC2CCS(=O)(=O)C2)c(Br)c(C(C)(C)C)c1 (configuration not stated),37.0,15.8µM*,?,?
CCOC(=O)c1c(C)[nH]c(C)c1C(=O)COC(=O)/C=C/c1cccc(Cl)c1,-13.9,-14.9%,-1.9%,-25.2%
Cc1cc(Cl)ccc1OCC(=O)NC1CCCC1,-74.4*,nt,?,-5.7%
O=C(Nc1ccccc1F)c1ccc2c(Cl)c3c(nc2c1)CCC3,-86.5*,10µM*,?,?
CCN(CC)CCOC(c1ccccc1)c1ccc(C)cc1 (configuration not stated),-19.7,-24.1%,8.91µM*,?
CCCCCCCOc1ccc(OC(=O)c2ccncc2)cc1,-64.3*,nt,?,-21.0%
O=c1nc(/C=C/c2ccccc2C(F)(F)F)cc(C(F)(F)F)[nH]1,18.7,-18.3%,nt,nt
CC(=NNc1nc2ccccc2s1)c1ccncn1,-100.4*,0.0%,?,?
O=C(CCN1C(=O)/C(=C/c2ccc(F)cc2)SC1=S)N[C@@H](CO)Cc1ccccc1,-64.5*,0.5%,nt,nt
O=C(NC1CCN(C(=O)NC2CCCCC2)CC1)c1ccco1,-106.7*,-0.3%,?,28.9%
CC(C)Sc1nc2ccc(Br)cc2[nH]1,-102.3*,29.2%,?,7.0%[46.1 µM]
